Results as given in PubChem BioAssay (Tox21).
Results filed as inconclusive are left out. Calls of active or inactive are those of the source. Unless noted, the call rests on the fitted dose curve; in most records, active means well fitted curve in the direction sought with a large enough effect in the repeat runs; inconclusive means weak or mixed curves; inactive means flat fitted curve, though single readings scatter.

Key:
[1] = qHTS assay to test for compound auto fluorescence at 535 nm (green) in HEK293 cells (AID 720680)
[2] = qHTS assay to test for compound auto fluorescence at 460 nm (blue) in HEK293 cell free culture (AID 720681)
Method in brief: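 Compounds were added to cell-free DMEM with 10% FBS and fluorescence read directly. The blue channel used 405 nm excitation and 460 nm emission, with triamterene as the reference fluorophore.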

[3] = qHTS assay to test for compound auto fluorescence at 535 nm (green) in HEK293 cell free culture (AID 720682)
Method in brief: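 Fluorescein serves as the green reference fluorophore; each compound's intrinsic emission at 535 nm (excitation 485 nm) is reported as an equivalent amount of that dye, measured in serum-containing DMEM without cells.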

[4] = qHTS assay to test for compound auto fluorescence at 590 nm (red) in HEK293 cell free culture (AID 720683)
Method in brief: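 Cell-free wells of DMEM with 10% FBS received compound, and intrinsic fluorescence was read at excitation/emission 540/590 nm. Values expressed as equivalence to Rose Bengal sodium.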

[5] = qHTS assay to test for compound auto fluorescence at 590 nm (red) in HepG2 cell free culture (AID 720684)
Method in brief: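 Compounds are added to culture medium (MEM, 10% FBS) lacking cells, then fluorescence is read at excitation 540 nm, emission 590 nm, with Rose Bengal sodium as the equivalency standard.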

[6] = qHTS assay to test for compound auto fluorescence at 460 nm (blue) in HepG2 cell free culture (AID 720685)
Method in brief: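 Compound (23 nL) or DMSO pinned into cell-free MEM with 10% FBS; blue fluorescence read at 405/460 nm excitation/emission, expressed as auto-fluorescence equivalency to triamterene.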

[7] = qHTS assay to test for compound auto fluorescence at 535 nm (green) in HepG2 cell free culture (AID 720686)
[8] = qHTS assay to test for compound auto fluorescence at 460 nm (blue) in HepG2 cells (AID 720687)
Method in brief: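 HepG2 cells in MEM with 10% FBS, attached overnight at 37 C, were exposed to compound or DMSO for 1 hr at 37 C, 5% CO2. Blue fluorescence was read at 405/460 nm, with triamterene as reference fluorophore.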

[9] = biological target: Glucocorticoid receptor (Homo sapiens) (UniProt P04150); assay: qHTS assay to identify small molecule agonists of the glucocorticoid receptor (GR) signaling pathway (AID 720691; active means well fitted activation curve with a large enough effect in the signal ratio in the repeat runs, not every such curve was filed as active; the % refers to the signal ratio)
Sequence of Glucocorticoid receptor (Homo sapiens) (P04150 whole entry, looked up): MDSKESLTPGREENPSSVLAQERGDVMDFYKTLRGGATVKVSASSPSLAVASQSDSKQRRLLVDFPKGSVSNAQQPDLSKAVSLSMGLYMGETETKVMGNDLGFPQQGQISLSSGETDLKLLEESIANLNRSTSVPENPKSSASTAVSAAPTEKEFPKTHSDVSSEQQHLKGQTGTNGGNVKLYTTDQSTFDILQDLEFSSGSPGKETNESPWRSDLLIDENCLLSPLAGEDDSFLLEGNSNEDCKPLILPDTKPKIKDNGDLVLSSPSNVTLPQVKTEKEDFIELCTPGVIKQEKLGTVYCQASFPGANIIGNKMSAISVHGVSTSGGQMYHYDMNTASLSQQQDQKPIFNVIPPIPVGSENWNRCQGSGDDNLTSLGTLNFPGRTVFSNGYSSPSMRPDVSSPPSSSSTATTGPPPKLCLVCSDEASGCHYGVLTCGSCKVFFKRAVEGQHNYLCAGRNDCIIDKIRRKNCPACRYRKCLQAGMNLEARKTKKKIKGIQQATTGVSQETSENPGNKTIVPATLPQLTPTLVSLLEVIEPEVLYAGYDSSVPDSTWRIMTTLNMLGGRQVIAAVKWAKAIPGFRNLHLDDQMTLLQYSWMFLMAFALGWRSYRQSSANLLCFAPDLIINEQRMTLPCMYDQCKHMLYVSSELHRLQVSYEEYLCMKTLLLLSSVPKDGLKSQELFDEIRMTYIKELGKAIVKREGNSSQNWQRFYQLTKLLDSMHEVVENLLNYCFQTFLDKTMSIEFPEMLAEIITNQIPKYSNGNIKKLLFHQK
Method in brief: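 qHTS in GR-bla HeLa cells: 4 h settling at 37 C/5% CO2, 18 h compound incubation at 37 C, 2 h LiveBLAzer B/G FRET substrate at room temperature, fluorescence intensity measured.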

[10] = biological target: Glucocorticoid receptor (Homo sapiens) (UniProt P04150); assay: qHTS assay to identify small molecule antagonists of the glucocorticoid receptor (GR) signaling pathway (AID 720692; active means well fitted inhibition curve with a large enough effect in the signal ratio in the repeat runs, not every such curve was filed as active; the % refers to the signal ratio)
Method in brief: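 Inhibition of glucocorticoid signalling is measured in HeLa cells with a GRE-controlled beta-lactamase reporter; cells are co-treated with compound and 5 nM dexamethasone (final) for 18 h before FRET substrate readout.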
On the % scale 0 is the no-effect control and ±100 the full control effect.

CCOC(=O)CBr
inactive: outcome [1] | outcome [2] | outcome [3] | outcome [4] | outcome [5] | outcome [6] | outcome [7] | outcome [8] | outcome [9]

Nc1nc(=S)[nH][nH]1
inactive: outcome [1] | outcome [2] | outcome [3] | outcome [4] | outcome [5] | outcome [6] | outcome [7] | outcome [8] | outcome [9]

N#Cc1cc(I)c(O)c(I)c1
inactive: outcome [1] | outcome [2] | outcome [3] | outcome [4] | outcome [5] | outcome [6] | outcome [7] | outcome [8] | outcome [9]

CC(=O)c1cc2c(cc1C)C(C)(C)C(C)CC2(C)C (stereo unspecified)
inactive: outcome [1] | outcome [2] | outcome [3] | outcome [4] | outcome [5] | outcome [6] | outcome [7] | outcome [8]

O=NN1CCCCCC1
inactive: outcome [1] | outcome [2] | outcome [3] | outcome [4] | outcome [5] | outcome [6] | outcome [7] | outcome [8] | outcome [9]

c1cc2ccc3cccc4ccc(c1)c2c34
inactive: outcome [1] | outcome [2] | outcome [3] | outcome [4] | outcome [5] | outcome [6] | outcome [7] | outcome [8] | outcome [9]

O=C=Nc1ccc(Cl)cc1
inactive: outcome [1] | outcome [2] | outcome [3] | outcome [4] | outcome [5] | outcome [6] | outcome [7] | outcome [8]

COC(C)(C)CCC[C@H](C)C/C=C/C(C)=C/C(=O)OC(C)C
inactive: outcome [1] | outcome [2] | outcome [3] | outcome [4] | outcome [5] | outcome [6] | outcome [7] | outcome [8]

CCc1ccc(C(=O)NN(C(=O)c2cc(C)cc(C)c2)C(C)(C)C)cc1
inactive: outcome [1] | outcome [2] | outcome [3] | outcome [4] | outcome [5] | outcome [6] | outcome [7] | outcome [8] | outcome [9]

Clc1cc(C(Cl)(Cl)Cl)cnc1Cl
inactive: outcome [1] | outcome [2] | outcome [3] | outcome [4] | outcome [5] | outcome [6] | outcome [7] | outcome [8]

CS/C(C)=N/OC(=O)N(C)SN(C)C(=O)O/N=C(\C)SC
inactive: outcome [1] | outcome [2] | outcome [3] | outcome [4] | outcome [5] | outcome [6] | outcome [7] | outcome [8] | outcome [9]

C=CC(=O)OCCCCO
inactive: outcome [1] | outcome [2] | outcome [3] | outcome [4] | outcome [5] | outcome [6] | outcome [7] | outcome [8] | outcome [9]

CCBr
inactive: outcome [1] | outcome [2] | outcome [3] | outcome [4] | outcome [5] | outcome [6] | outcome [7] | outcome [8] | outcome [9]

Cl/C=C\C[N+]12CN3CN(CN(C3)C1)C2
inactive: outcome [1] | outcome [2] | outcome [3] | outcome [4] | outcome [5] | outcome [6] | outcome [7] | outcome [8] | outcome [9]

CCCCCCCCCCOC(=O)c1ccccc1C(=O)OCCCCCCCCCC
inactive: outcome [1] | outcome [2] | outcome [3] | outcome [4] | outcome [5] | outcome [6] | outcome [7] | outcome [8] | outcome [9]

O=Cc1ccc2c(c1)OCO2
inactive: outcome [1] | outcome [2] | outcome [3] | outcome [4] | outcome [5] | outcome [6] | outcome [7] | outcome [8] | outcome [9]

COc1ccc(-c2ccccc2)cc1NNC(=O)OC(C)C
inactive: outcome [1] | outcome [2] | outcome [3] | outcome [4] | outcome [5] | outcome [6] | outcome [7] | outcome [8] | outcome [9]

CO[C@@H]1[C@H](OC(=O)NC(=O)CCl)CC[C@]2(CO2)[C@H]1[C@@]1(C)O[C@@H]1CC=C(C)C
inactive: fluorescence, % of fluorescein [1] -0.127% [at 18.6 µM] | fluorescence, % of fluorescent control [2] -0.0636% [at 18.6 µM] | activity change [3] 0.201% [at 18.6 µM] | fluorescence, % of fluorescent control [4] -0.369% [at 18.6 µM] | fluorescence, % of Rose Bengal [5] -0.153% [at 18.6 µM] | fluorescence, % of fluorescent control [6] -0.133% [at 18.6 µM] | fluorescence, % of fluorescein control [7] -0.0091% [at 18.6 µM] | fluorescence, % of fluorescent control [8] 0.154% [at 18.6 µM] | outcome [9]

Cc1c(F)c(F)c(COC(=O)C2C(/C=C(\Cl)C(F)(F)F)C2(C)C)c(F)c1F (stereo unspecified)
inactive: outcome [1] | outcome [2] | outcome [3] | outcome [4] | outcome [5] | outcome [6] | outcome [7] | outcome [8] | outcome [9]

O=C1NCN(c2ccccc2)C12CCN(CCCOc1ccc(F)cc1)CC2
inactive: outcome [1] | outcome [2] | outcome [3] | outcome [4] | outcome [5] | outcome [6] | outcome [7] | outcome [8] | outcome [9]

O=C(CBr)OCc1ccccc1
inactive: outcome [1] | outcome [2] | outcome [3] | outcome [4] | outcome [5] | outcome [6] | outcome [7] | outcome [8] | outcome [9] | Potency [10]

C[C@H]1CNCCc2ccc(Cl)cc21
inactive: outcome [1] | outcome [2] | outcome [3] | outcome [4] | outcome [5] | outcome [6] | outcome [7] | outcome [8] | outcome [9] | Potency [10]

Cc1ccc(-c2c(Cl)nc(C#N)n2S(=O)(=O)N(C)C)cc1
inactive: outcome [1] | outcome [2] | outcome [3] | outcome [4] | outcome [5] | outcome [6] | outcome [7] | outcome [8] | outcome [9]

CC(Cl)Cl
inactive: outcome [1] | outcome [2] | outcome [3] | outcome [4] | outcome [5] | outcome [6] | outcome [7] | outcome [8] | outcome [9]

CC(C)(OO)c1ccccc1
inactive: outcome [1] | outcome [2] | outcome [3] | outcome [4] | outcome [5] | outcome [6] | outcome [7] | outcome [8] | outcome [9]

O=NN1CCNCC1
inactive: outcome [1] | outcome [2] | outcome [3] | outcome [4] | outcome [5] | outcome [6] | outcome [7] | outcome [8] | outcome [9]

O=C(CBr)c1ccccc1
inactive: outcome [1] | outcome [2] | outcome [3] | outcome [4] | outcome [5] | outcome [6] | outcome [7] | outcome [8] | outcome [9]
